Measured values as given in PubChem BioAssay.
Active and inactive are the calls of the source.

Assay: HepG2 liver cancer cell viability effects, profiling panel, resazurin fluorescence, 24 h, PK04 Diversity Set (AID 1172); also: test concentration not given here
Details: higher = more signal

Structure (SMILES)	z-score
O=C1NC(=O)C2C1C=CC(C(O)c1ccc([N+](=O)[O-])cc1)N2Nc1ccccn1 (stereo not drawn)	-0.731
O=C1C2C=CC(C(O)c3ccc([N+](=O)[O-])cc3)N(Nc3ccccc3F)C2C(=O)N1c1ccccc1 (stereo not drawn)	-0.54
COc1ccc([Si](C)(C)[C@@H]2[C@@H](CC(=O)N(CCO)Cc3ccccc3)O[C@]3(C(=O)N(Cc4ccc(I)cc4)c4ccccc43)[C@H]2C)cc1	-1.42
CN1C(=O)C2C(C1=O)C1C=C(CCCO)C2C(C2CC2)N1Cc1cccc(OC(F)(F)F)c1 (stereo not drawn)	-0.584
CCOC(=O)C[C@H]1[C@H](OC(=O)c2cc3ccccc3oc2=O)[C@@H](NC(=O)CC(C)C)c2cc(OCCCO)ccc2N1C(=O)Cc1ccc(OC)cc1	-0.74
NC(=O)N1C(=O)C2C(C1=O)C1C=C(CCCO)C2C(C2CC2)N1Cc1sc2ccccc2c1Cl (stereo not drawn)	0.146
COCCn1c(C(=O)N(C)C)cc2c1C[C@H]1CN(C(=O)c3ccccc3)[C@@](Cc3ccc(OC)cc3)(C(=O)OC)[C@@H]21	-0.17

Assay: basal S. cerevisiae growth modulation, no modifier, primary screen, OD600, strain BY4716, 24 h, basal condition (AID 1173)
Details: OD600, 24 h, higher = more signal, called active from +8 up or from −8 down

Structure (SMILES)	z-score
CCCNC(=O)[C@@]1(Sc2ccc(C)cc2)CC(=O)N(Cc2ccccc2Cl)[C@@H]1c1ccc(CO)cc1I	-4.16 (inactive)
C=CCN1Cc2ccccc2[C@H]2OC(c3ccc(OCCCO)cc3)=N[C@@]2(CCS(=O)(=O)c2ccccc2)C1=O	1.11 (inactive)
[N-]=[N+]=Nc1ccccc1C[C@]1(C(=O)N2CCOCC2)N=C(c2ccc(OCCCO)cc2)O[C@H]1c1ccccc1N=[N+]=[N-]	-2.51 (inactive)
C[C@]1(C(=O)O)c2ccccc2C(=O)N(Cc2cc(F)cc(C(F)(F)F)c2)[C@H]1c1ccc(CO)cc1	-1.43 (inactive)
CC(C)c1nc2cc(Br)ccc2c(=O)o1	1.25 (inactive)
CN(C)CCCC[C@@H]1NC(=O)[C@H]2C[C@@H](C(=O)O)[C@@H](c3ccc(O)cc3)N2C1=O	-1.23 (inactive)
CN1C(=O)C2C(C3CC3)C=C3CN(Cc4cccc(Cl)c4)[C@@H]([C@@H](O)Cc4ccccc4)C3C2C1=O (stereo partly drawn)	-1.83 (inactive)
C=CCC(OC(C)=O)[C@@H]1[C@@H](N(Cc2ccc(-c3cccc(C(F)(F)F)c3)o2)C(=O)c2ccc(-c3ccccc3)cc2)c2cc(OCCCO)ccc2N1C(=O)c1ccc2ccccc2c1 (stereo partly drawn)	0.488 (inactive)
CCCCC(O)C1C=CC2C(=O)N(c3ccccc3)C(=O)C2N1Nc1ccc(C#N)cc1 (stereo not drawn)	-1.03 (inactive)
NC(=O)N1C(=O)C2C(C1=O)C1C=C(CCCO)C2C(c2ccc(CN3CCCC3)cc2)N1Cc1sc2ccccc2c1Cl (stereo not drawn)	-2.06 (inactive)
CC(C)=CCCC(C)=CC(O)C1C=CC2C(=O)NC(=O)C2N1Nc1ccccn1 (stereo not drawn)	0.386 (inactive)
Cc1ccc(S[C@]2(C(=O)NCCCN(C)C)CC(=O)N(C3Cc4ccccc4C3)[C@@H]2c2ccc(CO)cc2I)cc1	-3.43 (inactive)
COc1ccc(C#Cc2ccc3c(c2)[C@]2(C(=O)N3)[C@H](C(=O)O)[C@H]3C(=O)O[C@H](c4ccccc4)[C@H](c4ccccc4)N3[C@@H]2c2ccccc2OCCO)cc1	0.0196 (inactive)
COc1ccc(CCNC(=O)[C@@H]2c3ccccc3C(=O)N(Cc3ccccc3OC)[C@H]2c2ccc(CO)cc2)cc1	0.528 (inactive)
C=CCC(OC(C)=O)[C@@H]1[C@@H](N(Cc2cccc3ccccc23)C(=O)Cc2ccc(OC)cc2)c2cc(OCCCO)ccc2N1C(=O)Cc1ccc2ccccc2c1 (stereo partly drawn)	0.428 (inactive)
CC(C)(C)OC(=O)CC[C@@]1(C(=O)NCCN2CCOCC2)N=C(c2ccc(OCCCO)cc2)O[C@@H]1c1ccccc1CN=[N+]=[N-]	-0.51 (inactive)
CC(C)NC(=O)[C@@]1(C)c2ccccc2C(=O)N(Cc2ccccc2)[C@H]1c1ccc(CO)cc1	-0.177 (inactive)
CN(C)c1ccc(C(O)C2C=CC3C(=O)N(Cc4ccccc4)C(=O)C3N2n2cnnc2)cc1 (stereo not drawn)	-0.116 (inactive)

Structure (SMILES)	z-score
COc1ccc(C(=O)Nc2ccc(CN3C(=O)[C@@]4(O[C@@H](CCn5cc(CCO)nn5)[C@H]([Si](C)(C)c5ccc(OC)cc5)[C@H]4C)c4ccccc43)cc2)cc1	-5.03 (inactive)
CC(C)C[C@H]1NC(=O)C([C@@H](C)OCc2ccccc2)NC(=O)[C@@]23C(=O)N[C@@H](Cc4ccccc4)C2[C@H](C)[C@@]2(C)O[C@H]2C3/C=C/C/C=C\CNC1=O (stereo partly drawn)	-0.0256 (inactive)
COc1ccc([Si](C)(C)[C@@H]2[C@@H](CC(=O)N3CCC[C@H]3CO)O[C@]3(C(=O)N(Cc4cccc(N5CCCCC5=O)c4)c4ccccc43)[C@H]2C)cc1	-0.51 (inactive)
CO[C@H]1O[C@H](CO)[C@@H](OC(=O)Nc2ccccc2-c2ccccc2)[C@H](OC(=O)Nc2ccccc2)[C@H]1OC(=O)Nc1ccccc1	0.788 (inactive)
CCCCC(O)C1C=CC2C(=O)N(c3ccccc3)C(=O)C2N1Nc1ccc([N+](=O)[O-])cc1 (stereo not drawn)	-0.485 (inactive)
C=CCNC(=O)[C@@H]1[C@H]2C(=O)O[C@H](c3ccccc3)[C@H](c3ccccc3)N2[C@H](c2ccc(OCCO)cc2)[C@@]12C(=O)Nc1ccc(C#CC3(O)CCCCCC3)cc12	0.933 (inactive)
CN1C(=O)C2C(C1=O)C1C=C(c3ccc(CO)cc3)C2C(C2CC2)N1C (stereo not drawn)	0.385 (inactive)
COC(=O)[C@@]1(Cc2ccc(F)cc2)[C@H]2c3cc(C(=O)N4CCCC4)n(Cc4ccccn4)c3C[C@H]2CN1C(=O)c1ccccc1	1.32 (inactive)
NC(=O)N1C(=O)C2C(C1=O)C1C=C(CCCO)C2C(c2ccc(CN3CCCC3)cc2)N1Cc1cc2c(cc1Br)OCO2 (stereo not drawn)	-0.222 (inactive)
CCCCN1CC=CC23O[C@@H]4/C=C\CCCOC(=O)C4[C@H]2C(=O)N(C(CO)C(C)C)[C@@H]3C1=O (stereo partly drawn)	0.259 (inactive)
O=C1O[C@H](c2ccccc2)[C@H](c2ccccc2)N2[C@H]1[C@@H](C(=O)N1CCN(c3ncccn3)CC1)[C@]1(C(=O)Nc3ccc(C#CCCO)cc31)[C@H]2c1ccc(O)cc1	0.298 (inactive)
O=C1NC(=O)C2C1C=CC(C(O)c1ccc([N+](=O)[O-])cc1)N2Nc1ccccn1 (stereo not drawn)	0.579 (inactive)
O=C1C2C=CC(C(O)c3ccc([N+](=O)[O-])cc3)N(Nc3ccccc3F)C2C(=O)N1c1ccccc1 (stereo not drawn)	-1.45 (inactive)
COc1ccc([Si](C)(C)[C@@H]2[C@@H](CC(=O)N(CCO)Cc3ccccc3)O[C@]3(C(=O)N(Cc4ccc(I)cc4)c4ccccc43)[C@H]2C)cc1	-0.498 (inactive)
CN1C(=O)C2C(C1=O)C1C=C(CCCO)C2C(C2CC2)N1Cc1cccc(OC(F)(F)F)c1 (stereo not drawn)	-1.13 (inactive)
CCOC(=O)C[C@H]1[C@H](OC(=O)c2cc3ccccc3oc2=O)[C@@H](NC(=O)CC(C)C)c2cc(OCCCO)ccc2N1C(=O)Cc1ccc(OC)cc1	-0.628 (inactive)
NC(=O)N1C(=O)C2C(C1=O)C1C=C(CCCO)C2C(C2CC2)N1Cc1sc2ccccc2c1Cl (stereo not drawn)	-6.04 (inactive)
COCCn1c(C(=O)N(C)C)cc2c1C[C@H]1CN(C(=O)c3ccccc3)[C@@](Cc3ccc(OC)cc3)(C(=O)OC)[C@@H]21	1.63 (inactive)
